ATXN2 expr inh: ATXN2 expression inhibition. HEK-293 ATXN2-luciferase reporter, luminescence, 24 h. Potency, µM (series often up to 57 µM), for inactives: at the top dose activity change, negative = inhibition, hits mostly inhibitors. 360,000 compounds, 0.72% hits. AID 1745845; note: % is set by controls: 0 for no effect and ±100 for the full control effect; nearly all actives have a fitted effect of over 55% in size
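qHTS (up to 57 uM final) was run with 24 h compound exposure of reporter cells at 37 °C. Each well was multiplexed: SteadyGlo luminescence measured ATXN2-luciferase expression after a fluorogenic Gly-Phe-AFC viability readout (25 uM final).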
S2 tox: reduces viability in counter-screen for ATXN expression inhibitors | Potency, µM (highest dose often 56.7 µM), hits mostly cytotoxic | S2 cells (HEK-293 line with an ATXN2-luciferase reporter) viability, CellTiter-Fluor protease fluorescence, 24 h | 400,000 compounds, 0.49% hits; note: nearly all actives have a fitted effect of over 40% in size
TGFb SMAD3 inh: inhibitors of TGF-b signaling | HepG2 CAGA-GFP TGF-b/SMAD3 reporter, GFP fluorescence, 18 h; TGF-beta stimulated, 500 pg/mL final | Potency, µM (doses to about 46.1 µM), for inactives: at the highest dose activity, negative = inhibition, actives largely listed as inhibitors | 410,000 compounds, 1.2% hits | AID 588855; note: % is set by controls: 0 for no effect and ±100 for the full control effect; nearly all actives have a fitted effect of over 65% in size
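Read-out: total well GFP (ex488/em500-530) summed from mean per-cell fluorescence. Cells: HEPG2 CAGA-GFP, 1% FBS DMEM, 18 h at 37 degrees C with 500 pg/mL final TGF-beta. Unstimulated wells served as the full-inhibition control; stimulated DMSO wells = 0%.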
Gal4-VP16 FLuc: counter-screen for ROR gamma inhibitors: Gal4-VP16 reporter | 310,000 compounds, 3.5% hits | AID 2546 | Drosophila S2 Gal4-VP16 UAS-luciferase, luminescence, 20 h | Potency, µM (top dose mostly 53.6 µM), inactives show at the highest dose activity, negative = inhibition, actives largely listed as inhibitors;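 note: Gal4-VP16 expression switched on by copper sulfate through the metallothionein promoter; % is set by controls: 0 for no effect and ±100 for the full control effect; nearly all actives have a fitted effect of over 50% in size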
RORgamma inh: ROR gamma (mouse) transcription inhibition. Drosophila S2 Gal4-RORgamma UAS-luciferase reporter, 20 h. Potency, µM (doses to about 53.6 µM), without a hit: at the highest dose activity change, negative = inhibition, actives largely listed as inhibitors. 310,000 compounds, 5.4% hits. AID 2551; note: % is set by controls: 0 for no effect and ±100 for the full control effect; nearly all actives have a fitted effect of over 60% in size
Target sequence (P51450 whole entry, looked up, the tested form may be a part): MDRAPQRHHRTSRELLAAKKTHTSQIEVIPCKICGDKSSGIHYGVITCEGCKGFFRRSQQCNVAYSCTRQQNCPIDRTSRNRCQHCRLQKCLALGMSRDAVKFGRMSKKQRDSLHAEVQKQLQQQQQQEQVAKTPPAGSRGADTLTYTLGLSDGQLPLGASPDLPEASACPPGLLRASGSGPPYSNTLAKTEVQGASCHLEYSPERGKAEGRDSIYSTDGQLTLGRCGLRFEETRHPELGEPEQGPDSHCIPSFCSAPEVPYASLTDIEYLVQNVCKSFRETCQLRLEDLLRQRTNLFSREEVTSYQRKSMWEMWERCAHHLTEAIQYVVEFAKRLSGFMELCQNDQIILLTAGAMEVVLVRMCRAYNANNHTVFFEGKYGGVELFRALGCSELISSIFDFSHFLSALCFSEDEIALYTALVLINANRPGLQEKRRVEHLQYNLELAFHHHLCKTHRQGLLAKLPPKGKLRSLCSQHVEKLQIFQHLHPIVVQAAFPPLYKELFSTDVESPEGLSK
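Luciferase reporter read in Schneider cells carrying Gal4-RORγ (mouse) and UAS-Photinus luciferase; cells given compound 1 h before 700 uM copper sulfate induction, then incubated 20 h at ambient temperature.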
HepG2 tox: counter-screen for TGF-b inhibitors: cytotoxicity in HepG2 cells | 410,000 compounds, 0.76% hits | HepG2 CAGA-GFP viability, ATP luminescence, 18 h | Potency, µM (titrated, usually from 46.1 µM), inactives show at the top dose activity change, negative = cytotoxicity, most hits filed as cytotoxic
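CellTiter-Glo luminescence gave cytotoxicity after 18 hours at 37 degrees C. The cells were HepG2 CAGA-GFP in 1% FBS DMEM, stimulated with 500 pg/mL TGF-beta after compound addition. %Activity was normalised to no-cell wells (complete cell-killing) and DMSO (no toxicity), and curves were fitted and classified.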
Numbers without * were called inactive; i = inactive; ? = inconclusive; / = no result given; [ ] = remark or other dose. Compounds with a hit are over-represented: about 6.1% of the library has one in this group of screens. Calls come from the whole dose curve; as a rule, active = well fitted curve in the direction sought with a large enough effect; inconclusive = small, poorly fitted or top-dose-only effect, or another doubt; inactive = no such curve, though single readings can be large; an effect the other way counts as inactive or inconclusive. Potency is the fitted concentration of half-maximal effect.

SMILES | ATXN2 expr inh | S2 tox | TGFb SMAD3 inh | Gal4-VP16 FLuc | RORgamma inh | HepG2 tox
CCOCCn1c(CN2CCN(c3ccc(F)cc3)CC2)nc2c1c(=O)n(C)c(=O)n2C | -14% | i | -3% | ? | -3% | -19%
C=CCOC(=O)N[C@H](/C(C(=O)OC)=C(\C)NCc1ccccc1)c1ccc(C)cc1 | / | / | / | 2% | -17% | /
O=C(/C=C\Nc1ccccc1Br)c1ccc2c(c1)OCO2 | ? | / | 7% | ? | 5µM* | -42%
CCOC(=O)c1cnn(-c2cc(C)c3ccccc3n2)c1N | 19% | i | 1% | ? | 0.11µM* | -3%
O=C(/C(=C/c1ccc(Cl)cc1)c1nc2ccccc2[nH]1)c1ccccc1 | ? | / | 5µM* | 10µM* | 4.5µM* | 2.5µM*
FC(F)(F)c1cccc(NC(=S)NCc2ccc(Cl)cc2)c1 | ? | / | 10µM* | ? | 8.9µM* | 16µM*
CCCCC[n+]1ccn(C2=C([O-])c3ccccc3C(=O)/C2=N\S(=O)(=O)c2ccc(Br)cc2)c1 | / | i | 1.6µM* | -3% | -18% | 4µM*
CC(C)(C)NC(=S)NCCc1ccccc1 | 54% | i | 8% | 7.1µM* | 6.3µM* | 6%
CCn1nc(-c2ccc(C)cc2)nc2c(=O)n(C)c(=O)nc1-2 | / | / | 0.5µM* | / | / | 0.71µM*
COC(=O)c1cn(Cc2ccccc2C)nn1 | 3% | i | -29% | -4% | 25% | 1.8µM*
O=C(NC(=S)Nc1cccnc1)c1cccc(Cl)c1 | / | i | ? | / | / | -19%
Cc1ccc(CNC(=O)c2ccc3c(c2)CCN3S(=O)(=O)c2ccc(Br)cc2)cc1 | 9% | i | ? | / | / | 0%
Cc1ccc(NS(=O)(=O)c2cc(Br)cnc2N)c(Cl)c1 | -10% | i | -10% | -9% | -1% | 4%
Cn1c(=O)c2c([nH]c(=O)n2Cc2ccc(Cl)cc2Cl)n(C)c1=O | -3% | i | -3% | / | / | 9%
CCN1CCN(CCNC(=O)c2ccc(/C=C3/Sc4ccccc4N(Cc4cccc(Cl)c4)C3=O)cc2)CC1 | 25µM* | 28µM* | ? | ? | -43% | 22µM*
Cc1ccnc(NC(=O)/C=C/c2ccccc2Cl)c1 | 72%[11.3 µM] | i | -14% | 5.6µM* | 3.5µM* | -25%
CC(C)Oc1ccc(/C=N/NC(N)=S)cc1 | 35% | i | -23% | 2.8µM* | 5µM* | -2%
Cc1ccccc1NC(=S)NCCc1ccccn1 | 3% | i | -4% | ? | 16µM* | -19%
Cc1cc(C)n2nc(CNC(=O)c3cccc(N(C)C)c3)nc2n1 | 23% | i | 3% | / | / | -7%
COc1ccccc1NC(=O)CSC1CC(=O)N(c2ccc3c(c2)OCO3)C1=O (configuration not stated) | 2% | i | -5% | 5µM* | 5.6µM* | -29%
CCc1ccc(-c2nc(CN3CCCC(C(=O)N4CCN(c5cc(Cl)ccc5C)CC4)C3)c(C)o2)cc1 (configuration not stated) | 20µM* | 16µM* | ? | / | / | -43%
Cc1ccc(CNCc2cc3c(C(C)(C)C)nn(-c4ccccc4)c3[nH]c2=O)cc1 | ? | ? | -28% | 13µM* | ? | -37%
Cc1ccc(/C=C/c2onc(C)c2S(=O)(=O)N2CCC(C(=O)NCc3ccc(C)o3)CC2)cc1 | / | / | -22% | / | / | -11%
CC(C)N(Cc1ccccc1)C(=S)Nc1cccnc1 | -2% | i | -15% | -11% | -11% | 0%
Cc1cccc(Nc2nc(-c3ccccc3)c3cc(C)ccc3n2)c1 | / | / | -11% | / | / | -26%
SMILES | ATXN2 expr inh | S2 tox | TGFb SMAD3 inh | Gal4-VP16 FLuc | RORgamma inh | HepG2 tox
COc1ccc(C(=O)c2oc3ccccc3c2NC(=O)COc2cccc(C)c2C)cc1 | 1% | i | 20% | / | / | -3%
O=C(Nc1ccccc1)c1nc[nH]c1C(=O)Nc1ccccc1F | -11% | i | -1% | / | / | -13%
Cc1cc(Sc2nc(N)ncc2[N+](=O)[O-])ncn1 | -7%[11.3 µM] | i | 10µM* | ? | 0.79µM* | -112%
CC(=O)c1c(N2CCN(C)CC2)nc(=S)n(Cc2ccccc2)c1C | 1% | i | -3% | -4% | -1% | -6%
Nc1nc(N)c(S(=O)(=O)c2ccccc2)c(Nc2ccc(F)cc2)n1 | -2% | i | -1% | / | / | -17%
CCOC(=O)c1sc(NC(=O)C2CC2)cc1C | 22% | i | 0% | 38% | ? | -7%
CCN(C(=O)CSc1nc2ccccc2n1CC(=O)Nc1ccccc1C)c1ccccc1 | -9% | i | -10% | / | / | -13%
COc1ccccc1/C=C/c1nc2ccccc2s1 | / | / | -8% | / | / | -4%
CCOC(=O)CSc1nc2c(sc3cccc(F)c32)c(=O)n1Cc1ccc(OC)cc1 | 10% | i | 0% | / | / | -2%
O=C(/C=C/c1ccccc1Cl)N1CCCN(C(=O)/C=C/c2ccccc2Cl)CC1 | 4% | i | -1% | -8% | 31% | -25%
CCc1cccc(C)c1NC(=S)N(CCOC)C(C)c1ccco1 (configuration not stated) | -5% | i | -9% | 0% | 10µM* | 0%
COc1cc(CN2CCCC(n3cc(C(=O)N4CCCCC4)nn3)C2)cc2c1OCO2 (configuration not stated) | / | i | / | / | / | /
C(=C\c1ccccc1)/C=N/Nc1nc2ccccc2s1 | 94% | i | -11% | ? | 7.9µM* | -24%
Cc1ccc(N2CC(C(=O)Nc3nccs3)CC2=O)cc1Cl (configuration not stated) | 6.3µM* | i | -1% | 7% | ? | -43%
O=C(NC(=S)Nc1ccccc1O)c1cncc(Br)c1 | 4% | i | -4% | / | / | -35%
CCCn1c(SCC(=O)NC2CC2)nnc1-c1cccs1 | -2% | i | -2% | 0% | 1% | 0%
O=Cc1ccnc2ccccc12 | / | / | 6% | / | / | 21%

Compound activity (PubChem BioAssay)
